Inconclusive results are not listed. Activity calls are given as the source filed them. Rule for the calls: active = hit-call score of the fitted dose curve at least 0.9, where 1 is the maximum; inconclusive = response in the unintended direction; inactive = score below 0.9.
The molecules below were run on SRY-box transcription factor 17 (SOX17) Protein Expression, Deisenroth Lab, SOX17 (gene 64321) (assay: CCTE_Deisenroth_DEVTOX-GLR_Meso_SOX17: CCTE's DevTox GLR-Meso Assay Evaluation of SRY-box transcription factor 17 (SOX17) Protein Expression, Deisenroth Lab).
Method: CCTE_Deisenroth_DEVTOX-GLR_Meso assay is a cell-based, multiplex-readout assay that uses RUES2-GLR, a human pluripotent cell line, with measurements taken at 48 hours after chemical dosing in a 384-well microplateCCTE_Deisenroth_DEVTOX-GLR_Meso_SOX17 is 1 of 4 assay components calculated from the CCTE_Deisenroth_DEVTOX-GLR_Meso assay and it measures an the percentage of cells in an endoderm state. Using a type of inducible fluorescent protein reporter, gain-of-signal activity can be used to understand changes in gene expression with fluorescent microscopy. The percentage of SOX17+ cells are determined by calculating the number of SOX17+ cells divided by cell count. To generalize the intended target to other relatable targets, this assay component is annotated to the transcription factor intended target family, where the subfamily is SRY-related HMG-box.Data from the assay component CCTE_Deisenroth_DEVTOX-GLR_Meso_SOX17 was analyzed as 1 assay endpoint. The endpoint is the percent SOX17+ cell population minus the 0.2% DMSO control in the CCTE_Deisenroth_DEVTOX-GLR_Meso assay. This assay endpoint can be referred to as a secondary readout since this assay has produced multiple assay endpoints where this one serves as a measure of endoderm differentiation.
All assay protocols are aligned to the DevTox GLR-Endo assay workflow. Cells are seeded into 384-well microplates for 24 hours prior to initiating differentiation in defined media for a total duration of 48 hours. A total of two chemical exposures are administered in 24-hour intervals during the 48-hour differentiation period. At the assay termination point, cells are fixed and stained with a fluorescent dye demarcating the nucleus. High-content imaging is used to acquire brightfield and fluorescent channel images across 5 fields per well. Cell identification and mean biomarker fluorescence intensities are calculated with image analysis software to determine the total cell counts for viability assessment and the biomarker expression frequency for each lineage-dependent assay. A typical experimental design tests a 10-point concentration series (1 nM - 200 uM) for 28 compounds in single technical replicate. Assay plate controls include non-differentiated pluripotent cells (baseline control), lineage-specific differentiated cells (differentiation control), and DMSO solvent exposed differentiated cells (solvent control). Experiments typically comprise a minimum of four experimental replicates (n=4).

SMILES	AC50	outcome
CN(Cc1cnc2nc(N)nc(N)c2n1)c1ccc(C(=O)N[C@@H](CCC(=O)O)C(=O)O)cc1	0.0944 µM (active)	
O=C1CCC(N2C(=O)c3ccccc3C2=O)C(=O)N1 (centres undefined)		inactive
O=C1NC(=O)C(c2ccccc2)(c2ccccc2)N1	146 µM (active)	
CC1=C(/C=C/C(C)=C/C=C/C(C)=C\C(=O)O)C(C)(C)CCC1	30.2 µM (active)	
CS(=O)(=O)OCCCCOS(C)(=O)=O	107 µM (active)	
CCCC(CCC)C(=O)O		inactive
CCN(CC)CCNC(=O)c1c(C)[nH]c(/C=C2\C(=O)Nc3ccc(F)cc32)c1C	0.8 µM (active)	
O=c1[nH]cc(F)c(=O)[nH]1	22.6 µM (active)	
CC1=C(/C=C/C(C)=C/C=C/C(C)=C/C(=O)O)C(C)(C)CCC1	22 µM (active)	
Nc1nc2ncc(CNc3ccc(C(=O)N[C@@H](CCC(=O)O)C(=O)O)cc3)nc2c(=O)[nH]1		inactive
CC/C(=C(/CC)c1ccc(O)cc1)c1ccc(O)cc1	6.47 µM (active)	
Nc1cccc2c1C(=O)N(C1CCC(=O)NC1=O)C2=O (centres undefined)		inactive
CC(C)(c1ccc(O)cc1)c1ccc(O)cc1	142 µM (active)	
O=C1NS(=O)(=O)c2ccccc21		inactive
